The test system of experiment [1] is Vero E6 infected with SARS-CoV-2. As to the kind of experiment: morphology score (similarity to uninfected cells); higher = more like uninfected cells. The conditions noted are these: 24 h.
Experiment [2] has the same test system. As to the kind of experiment: SARS-CoV-2 infection rate relative to infected DMSO; higher = more infection, active = 60 or less. The conditions noted are these: 24 h.

For 28 compounds, morphology score and SARS-CoV-2 infection rate results are on record in the supplement of paper PMC13380429.

The structures appear in SMILES notation.

For the compound `Cc1nc(Nc2ccc(F)cc2)nc(N2CCc3ccccc3C2C)c1C` (stereo unspecified) [revaprazan] (10 µM), the morphology score in experiment [1] was determined as 0.59. Also, in experiment [2], the SARS-CoV-2 infection rate was 42.5% (active).

The compound `C=CCc1cccc(/C=N/NC(=O)CN2CCN(Cc3ccccc3)CC2)c1O` (0.833333 µM) registered a morphology score in experiment [1] of 0.152. Besides, the SARS-CoV-2 infection rate in experiment [2] is 100% (inactive).

In experiment [1], `COC(=O)Nc1nc2cc(C(=O)c3cccs3)ccc2[nH]1` [nocodazole] (0.833333 µM) yielded a morphology score of 0.025. Besides, the SARS-CoV-2 infection rate in experiment [2] is 104% (inactive).

Turning to `CC[C@@H]1C(=O)N(C)c2cnc(Nc3ccc(C(=O)N[C@H]4CC[C@H](N5CCN(CC6CC6)CC5)CC4)cc3OC)nc2N1C(C)C` [volasertib] (10 µM), the morphology score in experiment [1] was -0.314. In experiment [2], the SARS-CoV-2 infection rate was 104% (inactive).

Compound `CC(C)NC[C@@H](C(=O)N1CCN(c2ncnc3c2[C@H](C)C[C@H]3O)CC1)c1ccc(Cl)cc1` (10 µM) yielded a morphology score in experiment [1] of 0.0963. The SARS-CoV-2 infection rate in experiment [2] is 96% (inactive).

In turn, `CN1CCN(C2CCN(C(=O)Nc3cc(Oc4ccc(NC(=O)C5(C(=O)Nc6ccc(F)cc6)CC5)c(F)c4)ccn3)CC2)CC1` [golvatinib] (0.833333 µM) yielded a morphology score in experiment [1] of 0.0621. Further, the SARS-CoV-2 infection rate in experiment [2] is 104% (inactive).

As for `Cc1ccc2c(=O)c3ccccc3n(CCCN)c2c1C` (10 µM), the morphology score in experiment [1] was -0.144. Besides, in experiment [2], the SARS-CoV-2 infection rate is 110% (inactive).

`N#CCC(=O)NN` [cyacetacide] (10 µM) came in with a morphology score in experiment [1] of 0.167. Besides, the SARS-CoV-2 infection rate in experiment [2] is 102% (inactive).

As for `COc1ccc(NC(=O)c2ccc(C(=N)N(C)C)cc2)c(C(=O)Nc2ccc(Cl)cn2)c1` [betrixaban] (10 µM), the morphology score in experiment [1] was determined as 0.0893. Further, the SARS-CoV-2 infection rate in experiment [2] is 91% (inactive).

As to `CC[C@H](Nc1ncnc2[nH]cnc12)c1nc2cccc(F)c2c(=O)n1-c1ccccc1` [idelalisib] (10 µM), the morphology score in experiment [1] was -0.015. The SARS-CoV-2 infection rate in experiment [2] is 116% (inactive).

Regarding `CN(C)CCN(Cc1cccs1)c1ccccn1` [methapyrilene] (10 µM), the morphology score in experiment [1] was -0.165. For the same compound, the SARS-CoV-2 infection rate in experiment [2] was 113% (inactive).

As to `CCCn1c(=O)c2[nH]cnc2n(-c2ccc(Cl)cc2)c1=O` [arofylline] (10 µM), the morphology score in experiment [1] was found to be 0.178. Moreover, the SARS-CoV-2 infection rate in experiment [2] is 108% (inactive).

With `Clc1ccc(COC(Cn2ccnc2)c2ccc(Cl)cc2Cl)c(Cl)c1` (stereo unspecified) [miconazole] (10 µM), the morphology score in experiment [1] was -0.274. In experiment [2], the SARS-CoV-2 infection rate is 118% (inactive).

On to `Cc1ncc(C)n2nc([C@@H]3C[C@H]3c3nc4c5cccnc5ccn4c3C)nc12` (10 µM), for which the morphology score in experiment [1] was -0.0961. Also, the SARS-CoV-2 infection rate in experiment [2] is 106% (inactive).

With `COc1ccc(S(=O)(=O)Nc2cccnc2Nc2ccc(O)cc2)cc1` (10 µM), in experiment [1], the morphology score is -0.213. Further, the SARS-CoV-2 infection rate in experiment [2] was 106% (inactive).

In turn, `O=C(Oc1ccc([N+](=O)[O-])cc1)N1CCC(C(O)(c2ccc3c(c2)OCO3)c2ccc3c(c2)OCO3)CC1` (10 µM) displayed a morphology score in experiment [1] of 0.0091. The SARS-CoV-2 infection rate in experiment [2] was 103% (inactive).

On to `COc1cccc(OC)c1-c1cc(C(=O)N[C@@H](CC(C)C)C(=O)O)nn1-c1ccnc2cc(Cl)ccc12` (10 µM), for which, in experiment [1], the morphology score is -0.0246. Besides, the SARS-CoV-2 infection rate in experiment [2] is 114% (inactive).

For the compound `CC(=O)O[C@]1(C(C)=O)CC[C@H]2[C@@H]3C[C@H](C)C4=CC(=O)C=C[C@]4(C)[C@@]3(F)[C@@H](O)C[C@@]21C` [fluorometholone-acetate] (10 µM), in experiment [1], the morphology score was 0.0758. Further, the SARS-CoV-2 infection rate in experiment [2] is 105% (inactive).

As to `Cc1ccc(Cl)cc1N(CC(=O)Nc1c(F)cccc1F)S(C)(=O)=O` (10 µM), in experiment [1], the morphology score was 0.0341. Also, the SARS-CoV-2 infection rate in experiment [2] is 113% (inactive).

In experiment [1], `CC(C)[N+](C)(CCC(C(N)=O)(c1ccccc1)c1ccccc1)C(C)C` [isopropamide-iodide] (10 µM) registered a morphology score of 0.192. Besides, the SARS-CoV-2 infection rate in experiment [2] was 100% (inactive).

For `CC(=O)N[C@@H](CC(C)C)C(=O)O` [acetyl-l-leucine] (10 µM), the morphology score in experiment [1] came out at 0.134. Also, the SARS-CoV-2 infection rate in experiment [2] was 94.5% (inactive).

`CCC(=O)NC[C@H](Cc1ccc(OCCc2nc(-c3ccccc3)oc2C)cc1)N/C(C)=C\C(=O)c1ccc(C(F)(F)F)cc1` (10 µM): the morphology score in experiment [1] was -0.0333. Besides, the SARS-CoV-2 infection rate in experiment [2] was 110% (inactive).

For `NCC(O)c1ccc(O)cc1` (stereo unspecified) [octopamine] (10 µM), the morphology score in experiment [1] is -0.0363. Further, in experiment [2], the SARS-CoV-2 infection rate was 114% (inactive).

The compound `CC[C@@H](C)c1ccc(NC(=O)Cn2cnc3c2c(=O)n(C)c(=O)n3C)cc1` (racemic) (10 µM) returned a morphology score in experiment [1] of 0.119. In addition, the SARS-CoV-2 infection rate in experiment [2] is 92% (inactive).

Regarding `Nc1nc(F)nc2c1ncn2[C@@H]1O[C@H](CO)[C@@H](O)[C@@H]1O` [fludarabine] (10 µM), the morphology score in experiment [1] is -0.0436. The SARS-CoV-2 infection rate in experiment [2] was 107% (inactive).

Consider `COc1cccc(/C=N/N=C/c2cccc(OC)c2)c1` (10 µM), for which the morphology score in experiment [1] was found to be 0.132. The SARS-CoV-2 infection rate in experiment [2] is 92% (inactive).

In experiment [1], `O=C(O)CSc1nnc(Br)n1-c1ccc(C2CC2)c2ccccc12` [lesinurad] (10 µM) gave a morphology score of 0.0859. Moreover, in experiment [2], the SARS-CoV-2 infection rate was 95% (inactive).

In the case of `CC(C)(Oc1ccc(C2CC2(Cl)Cl)cc1)C(=O)O` (stereo unspecified) [ciprofibrate] (10 µM), in experiment [1], the morphology score was -0.0908. Moreover, in experiment [2], the SARS-CoV-2 infection rate is 109% (inactive).
